# Measured values taken from PubChem BioAssay (NCATS).
# A number with no mark means an inactive call. Records with an inconclusive call do not appear. Entries that show only a call come without a potency. Activity calls are given as the source filed them. Calls come from the whole dose curve; as a rule, active = well fitted curve in the direction sought with a large enough effect; inconclusive = small, poorly fitted or top-dose-only effect, or another doubt; inactive = no such curve, though single readings can be large; an effect the other way counts as inactive or inconclusive.
# Tests used:
# [1] = Primary qHTS for inhibitors of nuclear receptor binding SET domain protein 2 (NSD2) in an isogenic RCH-ACV NSD2 p.E1099K mutant (9B) (AID 1645876); note: nearly all actives have a fitted effect of over 70% in size
# [2] = Primary qHTS for inhibitors of nuclear receptor binding SET domain protein 2 (NSD2) in an RCH-ACV wild type WT cells (2C) (AID 1645877); note: nearly all actives have a fitted effect of over 70% in size
# [3] = molecular target: Glutathione peroxidase 1 (Homo sapiens) (UniProt P07203); test: Primary qHTS Assay for Inhibitors of Recombinant Selenoprotein Glutathione Peroxidase 1 (GPX1) (AID 1845191); note: nearly all actives have a fitted effect of over 65% in size
# Glutathione peroxidase 1 (Homo sapiens), sequence (P07203 whole entry, looked up): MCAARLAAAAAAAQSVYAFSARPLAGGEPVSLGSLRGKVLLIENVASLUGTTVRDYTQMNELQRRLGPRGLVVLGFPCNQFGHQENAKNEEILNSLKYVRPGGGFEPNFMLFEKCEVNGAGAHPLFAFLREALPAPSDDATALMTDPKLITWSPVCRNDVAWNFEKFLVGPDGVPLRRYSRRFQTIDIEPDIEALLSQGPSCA
# Summary of the method: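 GPX1 10 nM, GR 100 nM, GSH 1 mM, NADPH 0.5 mM, CHP 0.5 mM (final). 30-min cpd preincubation, RT. Ex340/Em450 read t=0, t=15 min.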
# [4] = molecular target: Phospholipid hydroperoxide glutathione peroxidase GPX4 (Homo sapiens) (UniProt P36969); test: Primary qHTS Assay for Inhibitors of Recombinant Selenoprotein Glutathione Peroxidase 4 (GPX4) (AID 1845192); note: nearly all actives have a fitted effect of over 65% in size
# Phospholipid hydroperoxide glutathione peroxidase GPX4 (Homo sapiens), sequence (P36969 whole entry, looked up): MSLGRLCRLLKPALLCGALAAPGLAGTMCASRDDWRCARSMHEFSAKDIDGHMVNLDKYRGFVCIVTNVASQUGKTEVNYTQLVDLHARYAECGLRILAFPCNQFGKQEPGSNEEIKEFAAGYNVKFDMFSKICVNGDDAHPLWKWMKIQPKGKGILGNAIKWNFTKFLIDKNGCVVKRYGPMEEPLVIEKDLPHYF
# Summary of the method: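 qHTS, GR-coupled: GPX4 200 nM + cpd 30 min RT → GSH 1 mM, NADPH 0.5 mM, GR 100 nM → CHP 0.5 mM start; fluor 340/450 at t0 and t15 min; no-enzyme wells as control.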
# [5] = molecular target: Luciferin 4-monooxygenase (Photinus pyralis) (UniProt P08659); test: Primary firefly luciferase (FLuc) qHTS assay for identification of artifact compounds. (AID 1845220); conditions: outcome: dose series up to 54.1 µM unless noted; note: nearly all actives have a fitted effect of over 60% in size
# Summary of the method: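 qHTS, 15 min compound preincubation with substrate (10 uM luciferin, 10 uM ATP) at RT, then 10 nM FLuc; 5 min; luminescence; % inhibition vs no-enzyme/DMSO controls, 4-parameter Hill fit.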
# [6] = Primary fluorescence-based thiol-reactive (MSTI) qHTS assay for identification of artifact compounds. (AID 1845221); note: nearly all actives have a fitted effect of over 65% in size; note: potency is the fitted concentration of half-maximal effect
# Summary of the method: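 In PBS pH 7.4 with 2% DMSO, each compound met 4 uM MSTI for one hour at ambient temperature, shielded from light, before fluorescence detection.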
# [7] = system: Nanoluciferase (engineered Oplophorus gracilirostris luciferase); test: Primary Nanoluciferase (NLuc) qHTS assay for identification of artifact compounds. (AID 1845222)
# Summary of the method: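 Luminescence read-out of secreted NLuc in S16 cell conditioned medium (1:55); compounds tested with 15 min RT preincubation, then Nano-Glo substrate 1:100, 5 min. % inhibition vs no-enzyme and DMSO controls, 4-parameter Hill fit.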
# CRL-7250 = normal cell line; test: Cytotoxic Profiling of Annotated Libraries Using Quantitative High-Throughput Screening (AID 1296008); conditions: Five cell lines viability, CellTiter-Glo ATP luminescence, 48-72 h; max response: stronger effect = lower value; note: nearly all actives have a fitted effect of over 60% in size
# Summary of the method: (§1)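 Compounds were pin-transferred onto cells and incubated 48 or 72 hr at 37 degree Celsius, 95% humidity. CellTiter-Glo was added, plates sat 10 min at room temperature, then ATP-coupled luminescence was imaged as the viability read-out.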
# HEK293 = test: as above; conditions: Five cell lines viability, CellTiter-Glo ATP luminescence, 48-72 h; max response: stronger effect = lower value
# Summary of the method: as §1
# HaCat = test: as above; conditions: Five cell lines viability, CellTiter-Glo ATP luminescence, 48-72 h; max response: stronger effect = lower value
# Summary of the method: as §1
# KB-3-1 = test: as above; conditions: Five cell lines viability, CellTiter-Glo ATP luminescence, 48-72 h; max response: stronger effect = lower value
# Summary of the method: as §1
# NIH3T3 = test: as above; conditions: Five cell lines viability, CellTiter-Glo ATP luminescence, 48-72 h; max response: stronger effect = lower value
# Summary of the method: as §1
# C33A = test: Primary qHTS to identify gynecologic anti-cancer compounds using libraries of approved drugs and bioactive compounds (AID 1345084); conditions: Gynecologic cancer cell panel viability, ATPlite luminescence, 48 h; series mostly up to 57.5 µM; note: nearly all actives have a fitted effect of over 55% in size
# Summary of the method: (§2)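 Five-concentration response, 48 h; readout is ATP-driven luciferase luminescence.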
# CASKI = test: as above; conditions: Gynecologic cancer cell panel viability, ATPlite luminescence, 48 h; series mostly up to 57.5 µM
# Summary of the method: as §2
# Es-2 = test: as above; conditions: Gynecologic cancer cell panel viability, ATPlite luminescence, 48 h; series mostly up to 57.5 µM
# Summary of the method: as §2
# Hek293T = test: as above; conditions: Gynecologic cancer cell panel viability, ATPlite luminescence, 48 h, control line for the selectivity index; series mostly up to 57.5 µM
# Summary of the method: as §2
# OV90 = test: as above; conditions: Gynecologic cancer cell panel viability, ATPlite luminescence, 48 h; series mostly up to 57.5 µM
# Summary of the method: as §2
# PA-1 = test: as above; conditions: Gynecologic cancer cell panel viability, ATPlite luminescence, 48 h; series mostly up to 57.5 µM
# Summary of the method: as §2
# Tov-21-G = test: as above; conditions: Gynecologic cancer cell panel viability, ATPlite luminescence, 48 h; series mostly up to 57.5 µM
# Summary of the method: as §2
# Tov112D = test: as above; conditions: Gynecologic cancer cell panel viability, ATPlite luminescence, 48 h; series mostly up to 57.5 µM
# Summary of the method: as §2
structure (smiles),measurement,setting,value
Cc1c(N2C(=O)[C@@H]3[C@H](O)CCN3C2=O)ccc(C#N)c1Cl,Potency,[1],inactive
same,Potency,[2],inactive
same,Potency,[3],inactive
same,Potency,[4],inactive
same,outcome,[5],inactive
same,Potency,[6],inactive
same,Potency,[7],inactive
same,max response,CRL-7250,-13.8%
same,max response,HEK293,-6.16%
same,outcome,HaCat,inactive
same,max response,KB-3-1,-9.81%
same,max response,NIH3T3,-8.96%
same,Potency,C33A,inactive
same,Potency,CASKI,inactive
same,Potency,Es-2,inactive
same,Potency,Hek293T,inactive
same,Potency,OV90,inactive
same,Potency,PA-1,inactive
same,Potency,Tov-21-G,inactive
same,Potency,Tov112D,inactive
CC1=CC2/C=C(\C)CCCC(O)/C=C/C(=O)OC23C(=O)NC(CC(C)C)C3C1C (stereo not drawn),Potency,[1],inactive
same,Potency,[2],inactive
same,Potency,[3],inactive
same,Potency,[4],inactive
same,outcome,[5],inactive
same,Potency,[6],inactive
same,Potency,[7],inactive
same,outcome,CRL-7250,inactive
same,max response,HEK293,-0.114%
same,max response,HaCat,-3.87%
same,outcome,KB-3-1,inactive
same,max response,NIH3T3,1.49%
same,Potency,C33A,inactive
same,Potency,Es-2,inactive
same,Potency,Hek293T,inactive
same,Potency,OV90,inactive
same,Potency,PA-1,inactive
same,Potency,Tov-21-G,inactive
same,Potency,Tov112D,inactive
CC(=O)N1N=C(c2ccc(N)cc2)c2cc3c(cc2C[C@H]1C)OCO3,Potency,[2],inactive
same,Potency,[3],inactive
same,outcome,[5],inactive
same,Potency,[7],inactive
same,max response,CRL-7250,-0.992%
same,max response,HEK293,-4.81%
same,max response,HaCat,-4.11%
same,max response,KB-3-1,6.29%
same,max response,NIH3T3,-2.08%
same,Potency,C33A,inactive
same,Potency,CASKI,inactive
same,Potency,Es-2,inactive
same,Potency,Hek293T,inactive
same,Potency,OV90,inactive
same,Potency,PA-1,inactive
same,Potency,Tov-21-G,inactive
same,Potency,Tov112D,inactive
CC1=CC2(O)/C=C/C(C)(O)C(O)C(O)/C=C/C(=O)OC23C(=O)NC(CC(C)C)C3C1C (stereo not drawn),Potency,[1],inactive
same,Potency,[2],inactive
same,Potency,[3],inactive
same,Potency,[4],inactive
same,outcome,[5],inactive
same,Potency,[6],10.3 µM (active)
same,Potency,[7],inactive
same,max response,CRL-7250,-1.26%
same,max response,HEK293,-8.27%
same,outcome,HaCat,inactive
same,outcome,KB-3-1,inactive
same,max response,NIH3T3,0.398%
same,Potency,C33A,inactive
same,Potency,CASKI,inactive
same,Potency,Es-2,inactive
same,Potency,Hek293T,inactive
same,Potency,OV90,inactive
same,Potency,PA-1,inactive
same,Potency,Tov-21-G,inactive
same,Potency,Tov112D,inactive
CC1(C)C(=O)N(c2ccc(C#N)c(C(F)(F)F)c2)C(=O)N1CCCCO,Potency,[1],inactive
same,Potency,[2],inactive
same,Potency,[3],inactive
same,Potency,[4],inactive
same,outcome,[5],inactive
same,Potency,[6],inactive
same,Potency,[7],inactive
same,max response,CRL-7250,-11%
same,max response,HEK293,-15.9%
same,max response,HaCat,-18.8%
same,max response,KB-3-1,-3.73%
same,max response,NIH3T3,-6.14%
same,Potency,C33A,inactive
same,Potency,CASKI,inactive
same,Potency,Es-2,inactive
same,Potency,Hek293T,inactive
same,Potency,OV90,inactive
same,Potency,PA-1,inactive
same,Potency,Tov-21-G,inactive
same,Potency,Tov112D,inactive
CC1CCCC(O)CC(=O)Cc2cc(O)cc(O)c2C(=O)O1 (stereo not drawn),Potency,[1],inactive
same,Potency,[2],inactive
same,Potency,[3],inactive
same,Potency,[4],inactive
same,outcome,[5],inactive
same,Potency,[7],inactive
same,max response,CRL-7250,-9.43%
same,max response,HEK293,4.64%
same,outcome,HaCat,inactive
same,max response,KB-3-1,8.3%
same,max response,NIH3T3,2.95%
same,Potency,C33A,inactive
same,Potency,CASKI,inactive
same,Potency,Es-2,inactive
same,Potency,Hek293T,inactive
same,Potency,OV90,inactive
same,Potency,PA-1,inactive
same,Potency,Tov-21-G,inactive
same,Potency,Tov112D,inactive
COc1cc(N2CCN(C)CC2)ccc1N,Potency,[3],inactive
same,Potency,[4],inactive
same,Potency,[6],1.19 µM (active)
same,Potency,[7],inactive
same,max response,CRL-7250,0.376%
same,max response,HEK293,-21.4%
same,max response,HaCat,1.34%
same,max response,KB-3-1,-1.04%
same,max response,NIH3T3,-6.74%
same,Potency,C33A,inactive
same,Potency,CASKI,inactive
same,Potency,Es-2,inactive
same,Potency,Hek293T,inactive
same,Potency,OV90,inactive
same,Potency,PA-1,inactive
same,Potency,Tov-21-G,inactive
same,Potency,Tov112D,inactive
COC1C=CC23c4cc5c(cc4COC2(O)CN(C)C3C1)OCO5 (stereo not drawn),Potency,[1],inactive
same,Potency,[2],inactive
same,Potency,[3],inactive
same,outcome,[5],inactive
same,Potency,[6],inactive
same,Potency,[7],inactive
same,max response,CRL-7250,-6.96%
same,max response,HEK293,-0.372%
same,outcome,HaCat,inactive
same,outcome,KB-3-1,inactive
same,max response,NIH3T3,-0.709%
same,Potency,C33A,inactive
same,Potency,CASKI,inactive
same,Potency,Es-2,inactive
same,Potency,Hek293T,inactive
same,Potency,OV90,inactive
same,Potency,Tov-21-G,inactive
same,Potency,Tov112D,inactive
C=CC/C=C\C/C=C\CCCCCCCc1cc(O)cc(O)c1,Potency,[3],inactive
same,Potency,[4],inactive
same,outcome,[5],inactive
same,Potency,[6],inactive
same,Potency,[7],inactive
same,max response,CRL-7250,-22.2%
same,max response,HEK293,-20.2%
same,outcome,HaCat,inactive
same,max response,KB-3-1,-0.409%
same,max response,NIH3T3,-20.8%
same,Potency,C33A,inactive
same,Potency,CASKI,inactive
same,Potency,Es-2,inactive
same,Potency,Hek293T,inactive
same,Potency,OV90,inactive
same,Potency,PA-1,inactive
same,Potency,Tov-21-G,inactive
same,Potency,Tov112D,inactive
N#CC(O[C@@H]1O[C@H](CO)[C@@H](O)[C@H](O)[C@H]1O)c1ccccc1 (stereo partly drawn),Potency,[1],inactive
same,Potency,[2],inactive
same,Potency,[3],inactive
same,Potency,[4],inactive
same,outcome,[5],inactive
same,Potency,[6],inactive
same,Potency,[7],inactive
same,outcome,CRL-7250,inactive
same,max response,HEK293,-8.76%
same,max response,HaCat,-12%
same,max response,KB-3-1,0.785%
same,max response,NIH3T3,1.1%
same,Potency,C33A,inactive
same,Potency,CASKI,inactive
same,Potency,Es-2,inactive
same,Potency,Hek293T,inactive
same,Potency,OV90,inactive
same,Potency,PA-1,inactive
same,Potency,Tov-21-G,inactive
same,Potency,Tov112D,inactive
CC(=O)O[C@@H]1[C@H]2CC[C@H]3[C@@](C)(O)[C@@H]4C[C@H](O)C(C)(C)[C@@]4(O)[C@H](O)C[C@@]13C[C@@]2(C)O,Potency,[1],inactive
same,Potency,[2],inactive
same,Potency,[3],inactive
same,Potency,[4],inactive
same,outcome,[5],inactive
same,Potency,[6],inactive
same,Potency,[7],inactive
same,outcome,CRL-7250,inactive
same,max response,HEK293,2%
same,max response,HaCat,-9.56%
same,max response,KB-3-1,2.41%
same,max response,NIH3T3,4.65%
same,Potency,C33A,inactive
same,Potency,CASKI,inactive
same,Potency,Es-2,inactive
same,Potency,Hek293T,inactive
same,Potency,OV90,inactive
same,Potency,PA-1,inactive
same,Potency,Tov-21-G,inactive
same,Potency,Tov112D,inactive
